The values that follow come from ChEMBL document CHEMBL1961873, “Compounds: GSK PKIS; Assays: Nanosyn kinase panel” (2012).

The target in test [1] is Tyrosine-protein kinase Fyn (Homo sapiens) (UniProt P06241). The conditions noted are these: at 1 µM.
Test [2] concerns the target Tyrosine-protein kinase HCK (Homo sapiens) (UniProt P08631). The conditions noted are these: at 0.1 µM.
For test [3] the target is unchanged. The following applies: at 1 µM.
Test [4] addresses Insulin-like growth factor 1 receptor (Homo sapiens) (UniProt P08069). The conditions noted are these: at 0.1 µM.
Test [5] shares this target. The following applies: at 1 µM.
The target of test [6] is Insulin receptor (Homo sapiens) (UniProt P06213). The following applies: at 0.1 µM.
Test [7] shares this target. The conditions noted are these: at 1 µM.
In test [8] the target is Insulin receptor-related protein (Homo sapiens) (UniProt P14616). The conditions noted are these: at 0.1 µM.
The target is the same in test [9]. The conditions noted are these: at 1 µM.
The target of test [10] is T1, Tyrosine-protein kinase ITK/TSK (Homo sapiens) (UniProt Q08881).
T1 sequence (whole entry): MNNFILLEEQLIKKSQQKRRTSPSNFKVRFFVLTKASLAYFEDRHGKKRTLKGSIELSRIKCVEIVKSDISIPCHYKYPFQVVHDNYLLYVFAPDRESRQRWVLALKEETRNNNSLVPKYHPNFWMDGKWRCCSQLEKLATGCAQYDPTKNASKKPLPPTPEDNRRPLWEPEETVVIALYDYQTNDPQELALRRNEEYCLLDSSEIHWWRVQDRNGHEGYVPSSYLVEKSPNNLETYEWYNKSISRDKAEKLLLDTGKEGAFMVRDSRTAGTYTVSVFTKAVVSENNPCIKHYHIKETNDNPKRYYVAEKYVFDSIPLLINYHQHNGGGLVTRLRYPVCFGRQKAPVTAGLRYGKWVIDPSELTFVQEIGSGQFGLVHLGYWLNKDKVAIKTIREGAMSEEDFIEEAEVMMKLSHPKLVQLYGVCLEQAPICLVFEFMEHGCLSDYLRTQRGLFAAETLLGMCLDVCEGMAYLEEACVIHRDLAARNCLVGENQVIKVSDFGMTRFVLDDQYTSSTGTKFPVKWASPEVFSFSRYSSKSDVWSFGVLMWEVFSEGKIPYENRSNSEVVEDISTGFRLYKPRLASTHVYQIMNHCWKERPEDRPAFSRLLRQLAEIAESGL
The following applies: at 0.1 µM.

The target of test [11] is T1, Tyrosine-protein kinase ITK/TSK (Homo sapiens). The conditions noted are these: at 1 µM.
For test [12], the target named is Tyrosine-protein kinase JAK1 (Homo sapiens) (UniProt P23458). The following applies: at 0.1 µM.
The target is the same in test [13]. The conditions noted are these: at 1 µM.
Test [14] deals with Tyrosine-protein kinase JAK2 (Homo sapiens) (UniProt O60674). The following applies: at 0.1 µM.
Test [15] shares this target. The conditions noted are these: at 1 µM.
Test [16] addresses T2, Tyrosine-protein kinase JAK3 (Homo sapiens) (UniProt P52333).
T2 sequence (whole entry): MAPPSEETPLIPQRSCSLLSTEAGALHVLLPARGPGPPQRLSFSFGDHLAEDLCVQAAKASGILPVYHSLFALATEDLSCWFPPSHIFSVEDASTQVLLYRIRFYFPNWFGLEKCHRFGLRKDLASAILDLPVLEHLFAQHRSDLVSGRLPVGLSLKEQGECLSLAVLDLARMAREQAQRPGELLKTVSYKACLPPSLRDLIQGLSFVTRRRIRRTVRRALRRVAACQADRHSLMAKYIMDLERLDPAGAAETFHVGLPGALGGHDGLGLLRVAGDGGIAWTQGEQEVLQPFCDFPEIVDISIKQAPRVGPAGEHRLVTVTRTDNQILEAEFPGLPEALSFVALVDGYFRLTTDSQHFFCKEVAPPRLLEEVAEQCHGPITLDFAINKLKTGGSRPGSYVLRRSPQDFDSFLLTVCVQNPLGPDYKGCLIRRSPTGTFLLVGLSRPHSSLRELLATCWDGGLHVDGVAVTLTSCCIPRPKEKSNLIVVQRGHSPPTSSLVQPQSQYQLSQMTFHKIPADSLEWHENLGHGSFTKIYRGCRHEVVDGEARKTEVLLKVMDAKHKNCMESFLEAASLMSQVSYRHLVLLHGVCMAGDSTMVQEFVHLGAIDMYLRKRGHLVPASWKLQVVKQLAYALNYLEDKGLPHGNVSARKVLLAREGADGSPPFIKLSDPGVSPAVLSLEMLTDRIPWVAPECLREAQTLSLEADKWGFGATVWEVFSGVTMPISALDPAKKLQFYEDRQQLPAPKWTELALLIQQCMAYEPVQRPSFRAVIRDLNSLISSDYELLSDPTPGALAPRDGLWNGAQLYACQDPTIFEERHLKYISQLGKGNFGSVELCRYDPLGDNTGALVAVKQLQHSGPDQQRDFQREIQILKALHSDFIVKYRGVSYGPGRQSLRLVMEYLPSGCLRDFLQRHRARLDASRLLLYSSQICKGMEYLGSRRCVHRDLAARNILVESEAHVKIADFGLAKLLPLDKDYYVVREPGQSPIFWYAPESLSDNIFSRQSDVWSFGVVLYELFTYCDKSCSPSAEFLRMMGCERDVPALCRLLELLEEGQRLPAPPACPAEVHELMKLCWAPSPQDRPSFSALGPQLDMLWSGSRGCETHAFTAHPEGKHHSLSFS
The following applies: at 0.1 µM.

The target of test [17] is T2, Tyrosine-protein kinase JAK3 (Homo sapiens). The following applies: at 1 µM.
For test [18], the target named is Vascular endothelial growth factor receptor 2 (Homo sapiens) (UniProt P35968). The following applies: at 0.1 µM.
For test [19] the target is unchanged. The following applies: at 1 µM.
Test [20] deals with Mast/stem cell growth factor receptor Kit (Homo sapiens) (UniProt P10721). The conditions noted are these: at 0.1 µM.

Chain of Tyrosine-protein kinase Fyn (Homo sapiens) (P06241 2-537 limits assumed): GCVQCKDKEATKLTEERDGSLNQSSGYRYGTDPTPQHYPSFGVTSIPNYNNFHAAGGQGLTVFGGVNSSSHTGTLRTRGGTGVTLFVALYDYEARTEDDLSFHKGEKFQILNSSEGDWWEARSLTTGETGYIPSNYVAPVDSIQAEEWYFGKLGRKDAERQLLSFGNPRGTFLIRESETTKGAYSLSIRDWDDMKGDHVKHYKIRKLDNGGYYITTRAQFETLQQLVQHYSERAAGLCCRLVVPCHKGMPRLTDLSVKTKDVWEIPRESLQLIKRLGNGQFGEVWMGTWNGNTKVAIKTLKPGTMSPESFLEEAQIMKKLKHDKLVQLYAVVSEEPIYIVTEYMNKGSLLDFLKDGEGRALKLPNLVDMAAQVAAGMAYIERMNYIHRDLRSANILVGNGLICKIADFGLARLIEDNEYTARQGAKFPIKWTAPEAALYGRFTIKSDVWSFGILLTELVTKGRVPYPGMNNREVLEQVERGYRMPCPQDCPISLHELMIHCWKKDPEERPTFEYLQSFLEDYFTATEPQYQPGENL
Chain of Tyrosine-protein kinase JAK2 (Homo sapiens) (O60674 whole entry): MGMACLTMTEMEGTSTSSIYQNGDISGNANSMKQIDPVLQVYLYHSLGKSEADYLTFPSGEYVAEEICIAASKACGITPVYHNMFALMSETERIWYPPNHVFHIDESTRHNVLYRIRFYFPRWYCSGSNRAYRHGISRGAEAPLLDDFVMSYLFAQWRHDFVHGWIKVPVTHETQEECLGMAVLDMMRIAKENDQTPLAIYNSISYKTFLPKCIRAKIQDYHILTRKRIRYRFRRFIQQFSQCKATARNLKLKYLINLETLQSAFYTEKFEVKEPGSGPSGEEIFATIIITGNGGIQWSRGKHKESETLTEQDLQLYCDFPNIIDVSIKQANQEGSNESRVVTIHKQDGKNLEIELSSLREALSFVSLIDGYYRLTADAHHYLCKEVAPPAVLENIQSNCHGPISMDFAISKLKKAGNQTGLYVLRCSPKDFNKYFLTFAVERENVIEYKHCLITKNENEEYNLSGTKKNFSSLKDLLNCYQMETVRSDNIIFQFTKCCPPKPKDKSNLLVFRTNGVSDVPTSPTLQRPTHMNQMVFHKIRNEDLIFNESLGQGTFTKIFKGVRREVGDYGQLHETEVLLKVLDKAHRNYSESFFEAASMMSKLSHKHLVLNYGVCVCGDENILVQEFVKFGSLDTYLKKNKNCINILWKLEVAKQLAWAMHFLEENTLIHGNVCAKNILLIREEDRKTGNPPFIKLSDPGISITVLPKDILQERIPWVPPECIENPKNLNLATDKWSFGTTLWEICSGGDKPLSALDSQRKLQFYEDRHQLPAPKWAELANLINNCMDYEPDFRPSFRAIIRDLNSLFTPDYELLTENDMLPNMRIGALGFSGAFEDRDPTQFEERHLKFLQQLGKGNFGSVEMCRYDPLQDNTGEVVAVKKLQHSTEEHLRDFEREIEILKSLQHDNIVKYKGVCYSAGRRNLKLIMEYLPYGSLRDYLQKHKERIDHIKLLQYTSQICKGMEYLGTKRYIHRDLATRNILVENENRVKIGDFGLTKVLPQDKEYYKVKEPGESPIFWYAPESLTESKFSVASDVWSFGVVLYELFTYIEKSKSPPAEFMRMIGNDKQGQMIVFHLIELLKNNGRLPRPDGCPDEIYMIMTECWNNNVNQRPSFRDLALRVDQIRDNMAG
Chain of Vascular endothelial growth factor receptor 2 (Homo sapiens) (P35968 whole entry): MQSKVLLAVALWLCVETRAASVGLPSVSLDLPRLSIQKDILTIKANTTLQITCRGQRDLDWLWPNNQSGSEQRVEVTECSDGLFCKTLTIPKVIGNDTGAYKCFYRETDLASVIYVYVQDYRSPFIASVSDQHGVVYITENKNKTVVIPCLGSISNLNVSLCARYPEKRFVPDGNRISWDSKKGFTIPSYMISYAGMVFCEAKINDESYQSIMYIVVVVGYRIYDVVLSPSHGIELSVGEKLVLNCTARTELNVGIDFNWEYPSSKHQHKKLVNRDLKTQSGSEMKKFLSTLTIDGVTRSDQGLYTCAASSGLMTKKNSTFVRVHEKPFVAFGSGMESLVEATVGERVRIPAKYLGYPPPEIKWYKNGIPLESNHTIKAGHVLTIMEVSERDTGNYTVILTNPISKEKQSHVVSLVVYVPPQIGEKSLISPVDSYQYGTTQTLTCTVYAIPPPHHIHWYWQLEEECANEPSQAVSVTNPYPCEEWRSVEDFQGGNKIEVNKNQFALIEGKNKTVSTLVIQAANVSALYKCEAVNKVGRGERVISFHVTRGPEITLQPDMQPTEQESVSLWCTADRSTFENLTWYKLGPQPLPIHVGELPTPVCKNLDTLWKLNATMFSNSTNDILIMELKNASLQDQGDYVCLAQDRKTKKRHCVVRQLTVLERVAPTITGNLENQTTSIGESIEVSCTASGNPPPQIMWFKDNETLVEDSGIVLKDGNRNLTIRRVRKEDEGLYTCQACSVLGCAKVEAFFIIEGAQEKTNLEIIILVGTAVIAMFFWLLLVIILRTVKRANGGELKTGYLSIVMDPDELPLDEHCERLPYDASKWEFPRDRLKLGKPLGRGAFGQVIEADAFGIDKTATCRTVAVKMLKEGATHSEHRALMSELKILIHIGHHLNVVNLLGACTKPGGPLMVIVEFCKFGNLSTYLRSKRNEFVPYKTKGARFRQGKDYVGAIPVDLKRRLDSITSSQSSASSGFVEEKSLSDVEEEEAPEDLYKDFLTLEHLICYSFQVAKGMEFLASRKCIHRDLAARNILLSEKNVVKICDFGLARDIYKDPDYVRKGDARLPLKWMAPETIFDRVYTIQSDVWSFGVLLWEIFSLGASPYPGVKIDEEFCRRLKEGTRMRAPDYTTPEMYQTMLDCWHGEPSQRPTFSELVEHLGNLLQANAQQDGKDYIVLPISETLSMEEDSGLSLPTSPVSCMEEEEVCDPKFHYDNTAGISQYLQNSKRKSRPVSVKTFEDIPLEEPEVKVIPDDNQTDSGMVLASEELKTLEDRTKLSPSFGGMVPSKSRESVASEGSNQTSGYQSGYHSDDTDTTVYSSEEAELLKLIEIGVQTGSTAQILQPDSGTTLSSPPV
Chain of Insulin-like growth factor 1 receptor (Homo sapiens) (P08069 31-736 limits assumed): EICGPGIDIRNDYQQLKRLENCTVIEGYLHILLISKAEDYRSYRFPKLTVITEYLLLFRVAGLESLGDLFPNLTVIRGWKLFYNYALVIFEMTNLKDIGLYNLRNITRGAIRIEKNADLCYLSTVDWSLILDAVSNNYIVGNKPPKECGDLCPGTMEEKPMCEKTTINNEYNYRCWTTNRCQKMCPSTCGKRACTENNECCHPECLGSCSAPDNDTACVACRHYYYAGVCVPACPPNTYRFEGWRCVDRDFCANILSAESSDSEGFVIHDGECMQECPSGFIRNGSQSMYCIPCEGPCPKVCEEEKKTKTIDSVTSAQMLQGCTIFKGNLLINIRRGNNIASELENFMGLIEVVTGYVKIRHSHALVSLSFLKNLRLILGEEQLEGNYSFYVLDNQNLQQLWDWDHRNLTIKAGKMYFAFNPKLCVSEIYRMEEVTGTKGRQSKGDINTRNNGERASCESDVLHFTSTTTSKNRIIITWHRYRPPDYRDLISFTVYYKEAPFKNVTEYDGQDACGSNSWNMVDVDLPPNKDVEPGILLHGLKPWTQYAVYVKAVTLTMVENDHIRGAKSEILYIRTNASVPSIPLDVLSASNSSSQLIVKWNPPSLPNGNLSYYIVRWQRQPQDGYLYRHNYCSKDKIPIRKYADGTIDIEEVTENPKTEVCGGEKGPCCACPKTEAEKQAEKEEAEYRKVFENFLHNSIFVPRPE
Chain of Insulin-like growth factor 1 receptor (Homo sapiens) (P08069 741-1367 limits assumed): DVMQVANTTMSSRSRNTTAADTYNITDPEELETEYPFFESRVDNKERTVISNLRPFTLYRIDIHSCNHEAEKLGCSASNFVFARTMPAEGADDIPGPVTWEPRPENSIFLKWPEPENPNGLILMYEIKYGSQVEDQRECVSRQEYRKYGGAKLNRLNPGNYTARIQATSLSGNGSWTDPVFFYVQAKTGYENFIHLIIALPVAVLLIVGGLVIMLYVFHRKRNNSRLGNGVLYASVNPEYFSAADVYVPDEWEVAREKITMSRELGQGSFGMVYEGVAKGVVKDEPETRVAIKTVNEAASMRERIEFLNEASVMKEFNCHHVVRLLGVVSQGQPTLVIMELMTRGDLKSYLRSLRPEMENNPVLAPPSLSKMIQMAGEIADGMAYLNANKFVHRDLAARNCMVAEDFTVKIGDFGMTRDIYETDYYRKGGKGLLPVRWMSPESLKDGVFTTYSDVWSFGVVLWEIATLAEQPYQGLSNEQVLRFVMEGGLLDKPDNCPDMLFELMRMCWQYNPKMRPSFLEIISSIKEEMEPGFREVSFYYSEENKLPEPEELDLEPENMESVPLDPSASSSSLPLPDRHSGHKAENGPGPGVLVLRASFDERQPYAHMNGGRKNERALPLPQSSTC
Chain of Tyrosine-protein kinase HCK (Homo sapiens) (P08631 2-526 limits assumed): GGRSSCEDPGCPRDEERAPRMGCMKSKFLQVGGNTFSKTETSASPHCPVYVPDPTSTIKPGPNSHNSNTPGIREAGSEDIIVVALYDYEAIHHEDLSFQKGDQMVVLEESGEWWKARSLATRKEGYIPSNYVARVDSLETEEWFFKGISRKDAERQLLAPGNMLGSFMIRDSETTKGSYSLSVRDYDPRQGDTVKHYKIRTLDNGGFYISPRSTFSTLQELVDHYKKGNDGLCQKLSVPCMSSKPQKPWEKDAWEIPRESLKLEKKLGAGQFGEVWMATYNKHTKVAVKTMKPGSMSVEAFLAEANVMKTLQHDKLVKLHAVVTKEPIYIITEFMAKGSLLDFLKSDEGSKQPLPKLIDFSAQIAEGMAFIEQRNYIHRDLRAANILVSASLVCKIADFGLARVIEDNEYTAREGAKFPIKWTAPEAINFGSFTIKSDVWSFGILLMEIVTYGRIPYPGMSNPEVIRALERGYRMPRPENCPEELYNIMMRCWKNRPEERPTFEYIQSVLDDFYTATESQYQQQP

For the compound `Cc1ccc2c(c1)/C(=N/Nc1ccc(S(N)(=O)=O)cc1)C(=O)N2`, the inhibition (commonly the relative decrease from the control value, in per cent) in test [1] is 0.85%; in [2], 1.4%; in test [3], 6.19%; in [4] it was -1.37%; in test [5], -2.24%; in [6], -0.03%. Further, the inhibition in test [7] is 1.98%; in [8], -1.32%; in test [9], -0.18%; in [10], 0.66%; in test [11] it was 1.38%; in test [12] it was -1.86%. For the same compound, the inhibition in test [13] is -1.74%; in test [14] it was -1.17%; in [15], -0.24%; in test [16] it was 0.33%; in test [17] it was 4.38%; in test [18], 2.62%. The inhibition in test [19] amounted to 22.6%; in test [20], 27.8%.

For `CCn1c(-c2nonc2N)nc2ccc(F)cc21`, the inhibition in [1] is 4.14%; in test [2], 4.97%; in [3] it was 7.63%; in test [4], 4.55%; in [5], 8.11%; in [6], 5.06%. The inhibition was found to be 5.22% in test [7]; 4.24% in test [8]; 3.56% in test [9]; 2.15% in [10]; 1.52% in test [11]; 5.5% in [12]. The inhibition was 10.5% in test [13]; 1.07% in [14]; 1.29% in test [15]; -1.62% in test [16]; -1.23% in test [17]; 5.19% in test [18]. In addition, the inhibition in [19] turned out to be 6.9%; in [20], 5.81%.

Regarding `CCn1c(-c2nonc2N)nc2c(C#CC(C)(C)O)nc(OCCNC)cc21`, the inhibition amounted to 4.65% in [1]; 5.42% in test [2]; 8.69% in [3]; 5.39% in test [4]; 3.53% in [5]; 6.39% in [6]. Also, the inhibition in test [7] turned out to be 5.58%; in test [8] it was 0.83%; in [9], 1.9%; in [10] it was 0.63%; in [11], 0.12%; in test [12] it was 1.27%. Moreover, the inhibition in [13] was 2.83%; in [14] it was 2.5%; in [15], 3.3%; in test [16] it was -2.54%; in [17] it was -0.89%; in test [18] it was 16.2%. The inhibition turned out to be 64.8% in [19] and 4.99% in test [20].

Turning to `NS(=O)(=O)c1ccc(Nc2cc(-c3cccc(O)c3)n[nH]2)cc1`, the inhibition in [1] is 2.45%; in test [2] it was 5.06%; in test [3], 11.7%; in test [4], 5.98%; in test [5] it was 5.23%; in test [6] it was 3.33%. The inhibition in [7] is 3.4%; in [8] it was 6.28%; in [9] it was 2.76%; in [10] it was 2.78%; in test [11] it was 4.07%; in test [12], 4.66%. For the same compound, the inhibition in test [13] was 7.23%; in test [14], 1.41%; in [15], 1.95%; in [16], -1.44%; in test [17], 1.25%; in [18], 9.9%. Moreover, the inhibition in test [19] came out at 19.2%; in test [20], 33.2%.

With `Nc1nccc(C#Cc2cncnc2Nc2ccc(OCc3cccc(F)c3)c(Cl)c2)n1`, the inhibition in [1] was determined as 2.19%; in [2] it was 5.32%; in test [3], 10.2%; in [4], 3.97%; in [5] it was 4.12%; in [6], 3.13%. The inhibition in [7] is 4.44%; in [8] it was 8.14%; in test [9], 1.12%; in [10] it was 1.89%; in test [11], 3.09%; in test [12], 2.03%. Also, the inhibition worked out at 2.27% in test [13]; 1.73% in test [14]; 1.57% in [15]; 0.41% in [16]; 4.42% in test [17]; 6.4% in test [18]. For the same compound, the inhibition in test [19] was 10.6%; in test [20], 3.65%.

`ON=C1CCc2cc(-c3nc(C4CCNCC4)[nH]c3-c3ccncc3)ccc21`: the inhibition is 0.87% in [1]; 0.2% in [2]; 4.24% in [3]; -1.78% in test [4]; -0.56% in test [5]; 1.61% in [6]. The inhibition in test [7] is -0.75%; in test [8] it was -1.51%; in test [9], -0.82%; in [10] it was 0.74%; in [11], 0.87%; in test [12], -0.79%. Further, the inhibition was 0.05% in test [13]; -0.01% in test [14]; 0.28% in [15]; -1.58% in [16]; 3.17% in test [17]; 1.06% in test [18]. Moreover, the inhibition in test [19] is 4.49%; in test [20] it was -3%.

`O=C1Nc2ccccc2/C1=C/Nc1ccc2[nH]c(=O)[nH]c2c1`: the inhibition was found to be 10.9% in [1]; 7.89% in test [2]; 21.5% in test [3]; 7.08% in test [4]; 24.8% in test [5]; 8.02% in test [6]. Also, the inhibition in test [7] turned out to be 32.4%; in test [8], 3.85%; in test [9], 6.41%; in test [10], 1.78%; in test [11], 5.35%; in [12], 3.96%. Besides, the inhibition was 20.8% in [13]; 1.12% in [14]; 1.93% in test [15]; -1.44% in test [16]; 8.66% in test [17]; 13.7% in [18]. Moreover, in test [19], the inhibition came out at 48.1%.
